Several values for one entry are separate records, joined by “and”; a condition that tells them apart may be missing. Equal values may be shown once. Results filed as inconclusive are left out. Where a call stands in place of a potency, no number is given. Some compounds were tested as several samples or in several runs, with calls that do not always agree. Activity calls are given as the source filed them. Unless noted, calls come from the whole dose curve; as a rule, active = well fitted curve in the direction sought with a large enough effect; inconclusive = small, poorly fitted or top-dose-only effect, or another doubt; inactive = no such curve, though single readings can be large; an effect the other way counts as inactive or inconclusive.
Tests used:
[1] = molecular target: Atrial natriuretic peptide receptor 1 (Homo sapiens) (UniProt P16066); test: Natriuretic polypeptide receptor (hNpr1) antagonism - Pilot screen (AID 1347049; calls by dose curve;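 note: HEK293 cells with hNpr1 and GloSensor cGMP luciferase stimulated by 0.1 nM hNppA; agonist-evoked cGMP luminescence read 20 min after hNppA addition; series mostly up to about 58 µM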)
Sequence of Atrial natriuretic peptide receptor 1 (Homo sapiens) (P16066 whole entry, looked up): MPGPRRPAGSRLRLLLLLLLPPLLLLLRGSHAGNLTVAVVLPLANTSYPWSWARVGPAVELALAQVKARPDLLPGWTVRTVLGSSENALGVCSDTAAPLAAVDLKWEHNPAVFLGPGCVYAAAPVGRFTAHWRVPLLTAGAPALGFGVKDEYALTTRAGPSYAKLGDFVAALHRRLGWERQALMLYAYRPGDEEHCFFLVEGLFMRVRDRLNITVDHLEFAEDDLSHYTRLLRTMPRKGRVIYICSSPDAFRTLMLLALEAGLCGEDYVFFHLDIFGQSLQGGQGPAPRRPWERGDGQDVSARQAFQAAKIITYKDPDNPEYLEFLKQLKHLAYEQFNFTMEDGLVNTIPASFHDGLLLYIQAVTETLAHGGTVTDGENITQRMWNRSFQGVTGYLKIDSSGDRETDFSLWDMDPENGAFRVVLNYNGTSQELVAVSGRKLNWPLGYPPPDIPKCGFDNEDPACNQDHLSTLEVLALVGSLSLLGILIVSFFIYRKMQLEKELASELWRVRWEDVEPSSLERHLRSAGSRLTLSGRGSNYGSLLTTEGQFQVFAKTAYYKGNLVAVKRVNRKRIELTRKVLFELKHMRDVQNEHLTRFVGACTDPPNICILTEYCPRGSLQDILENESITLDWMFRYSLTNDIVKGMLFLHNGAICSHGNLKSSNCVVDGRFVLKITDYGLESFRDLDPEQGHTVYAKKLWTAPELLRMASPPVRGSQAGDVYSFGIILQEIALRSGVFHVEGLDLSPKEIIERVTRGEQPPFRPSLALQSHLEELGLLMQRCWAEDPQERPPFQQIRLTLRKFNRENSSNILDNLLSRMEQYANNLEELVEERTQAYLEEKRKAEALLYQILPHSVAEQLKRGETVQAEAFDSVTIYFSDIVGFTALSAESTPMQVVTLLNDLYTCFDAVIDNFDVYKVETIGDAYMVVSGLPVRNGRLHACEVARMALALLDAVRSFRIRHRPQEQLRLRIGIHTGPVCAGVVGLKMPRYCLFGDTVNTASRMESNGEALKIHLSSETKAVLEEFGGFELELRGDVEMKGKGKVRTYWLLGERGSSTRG
Outline: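 Cells expressing receptor plus cGMP biosensor are seeded and incubated overnight at 37C, then loaded with GloSensor reagent (2% final) at room temperature for 2 h. Library compounds go on for 30 min. A pre-read precedes agonist (hNppA, 0.1 nM final) and a 20-min readout.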

[2] = molecular target: Atrial natriuretic peptide receptor 2 (Homo sapiens) (UniProt P20594); test: Natriuretic polypeptide receptor (hNpr2) antagonism - Pilot subtype selectivity assay (AID 1347050; calls by dose curve; note: potency is the fitted concentration of half-maximal effect)
Sequence of Atrial natriuretic peptide receptor 2 (Homo sapiens) (P20594 whole entry, looked up): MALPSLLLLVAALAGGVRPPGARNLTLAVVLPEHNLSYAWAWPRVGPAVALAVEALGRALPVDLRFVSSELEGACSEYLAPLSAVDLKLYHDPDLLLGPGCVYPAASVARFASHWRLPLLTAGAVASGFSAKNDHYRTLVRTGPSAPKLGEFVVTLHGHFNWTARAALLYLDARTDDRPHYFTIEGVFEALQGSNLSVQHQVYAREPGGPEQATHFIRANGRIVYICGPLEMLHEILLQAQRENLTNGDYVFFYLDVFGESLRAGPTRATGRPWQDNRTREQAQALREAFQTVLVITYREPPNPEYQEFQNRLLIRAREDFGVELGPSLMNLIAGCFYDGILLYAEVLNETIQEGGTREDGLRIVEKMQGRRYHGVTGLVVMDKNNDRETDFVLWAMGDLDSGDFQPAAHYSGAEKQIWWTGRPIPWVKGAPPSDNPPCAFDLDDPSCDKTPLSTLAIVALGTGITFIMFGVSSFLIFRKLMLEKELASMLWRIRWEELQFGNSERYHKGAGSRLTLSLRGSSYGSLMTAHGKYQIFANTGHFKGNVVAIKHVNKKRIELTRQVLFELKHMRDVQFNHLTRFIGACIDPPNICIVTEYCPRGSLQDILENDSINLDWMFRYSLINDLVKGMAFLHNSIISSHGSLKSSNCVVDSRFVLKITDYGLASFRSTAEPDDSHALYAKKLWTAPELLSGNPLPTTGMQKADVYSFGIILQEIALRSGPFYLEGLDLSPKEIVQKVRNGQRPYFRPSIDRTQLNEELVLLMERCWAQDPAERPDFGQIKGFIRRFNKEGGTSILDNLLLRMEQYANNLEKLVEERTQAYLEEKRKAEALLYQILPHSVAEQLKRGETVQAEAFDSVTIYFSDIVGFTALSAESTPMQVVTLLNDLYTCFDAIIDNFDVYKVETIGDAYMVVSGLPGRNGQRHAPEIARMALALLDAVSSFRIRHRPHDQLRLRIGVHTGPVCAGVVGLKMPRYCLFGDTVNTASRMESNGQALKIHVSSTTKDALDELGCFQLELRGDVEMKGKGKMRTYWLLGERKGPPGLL
Outline: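 Read-out: GloSensor luminescence (CCD imager), baseline vs post-stimulation. HEK293 cells expressing hNpr2; compounds pre-incubated 30-50 min at ambient temperature; hNppC 1 nM final, 20 min.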

[3] = NS1 protein of Zika virus - qHTS assay to identify small molecule inhibitors in human HEK 293 cells (AID 1347053); note: nearly all actives have a fitted effect of over 55% in size; note: potency is the fitted concentration of half-maximal effect
Outline: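 Read-out is a two-antibody TR-FRET for ZIKV NS1, normalized between uninfected cells and infected cells. Compound added 1 h before MR766 infection at MOI 0.5; human HEK 293 cells incubated 24 h, 37 C.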

[4] = molecular target: T1, Tyrosine-protein phosphatase non-receptor type substrate 1 (Homo sapiens) + Leukocyte surface antigen CD47 (Homo sapiens) (UniProt P78324+Q08722); test: CD47-SIRPalpha protein protein interaction - LANCE assay qHTS validation (AID 1347057; active = well fitted curve in the direction sought with a large enough effect in the signal ratio, with a control signal flat, not every such curve was filed as active; the % refers to the signal ratio; note: series mostly up to about 38 µM)
T1 sequence (P78324 whole entry, looked up, the tested form may be a part): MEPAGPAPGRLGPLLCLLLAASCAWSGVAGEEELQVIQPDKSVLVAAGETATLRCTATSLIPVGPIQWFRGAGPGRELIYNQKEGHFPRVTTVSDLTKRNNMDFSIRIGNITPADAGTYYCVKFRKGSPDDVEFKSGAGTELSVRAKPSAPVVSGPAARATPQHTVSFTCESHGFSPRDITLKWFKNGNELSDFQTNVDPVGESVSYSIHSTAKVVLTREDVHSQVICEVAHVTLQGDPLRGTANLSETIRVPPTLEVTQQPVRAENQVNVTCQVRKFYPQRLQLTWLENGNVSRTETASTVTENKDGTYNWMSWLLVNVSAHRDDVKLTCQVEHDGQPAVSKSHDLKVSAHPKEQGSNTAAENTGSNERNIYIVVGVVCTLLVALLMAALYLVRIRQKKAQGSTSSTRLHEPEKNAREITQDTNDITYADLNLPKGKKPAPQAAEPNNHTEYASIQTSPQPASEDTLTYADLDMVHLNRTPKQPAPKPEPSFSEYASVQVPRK
T1 sequence (Q08722 whole entry, looked up, the tested form may be a part): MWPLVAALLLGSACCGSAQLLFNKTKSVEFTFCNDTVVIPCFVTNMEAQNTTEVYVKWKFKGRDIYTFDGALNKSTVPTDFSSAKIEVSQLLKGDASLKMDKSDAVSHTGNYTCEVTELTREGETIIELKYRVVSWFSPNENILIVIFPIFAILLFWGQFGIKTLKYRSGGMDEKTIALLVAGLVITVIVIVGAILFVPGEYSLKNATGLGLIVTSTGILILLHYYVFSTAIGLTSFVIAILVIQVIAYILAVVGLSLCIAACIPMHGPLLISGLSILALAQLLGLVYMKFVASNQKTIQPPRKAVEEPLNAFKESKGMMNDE
Outline: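 Inhibition of soluble CD47/SIRPalpha ectodomain association by titrated compounds, measured as 665/615 nm time-resolved FRET ratio after sequential 30 min room-temperature incubations.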

[5] = molecular target: T1, Tyrosine-protein phosphatase non-receptor type substrate 1 (Homo sapiens) + Leukocyte surface antigen CD47 (Homo sapiens); test: CD47-SIRPalpha protein protein interaction - HTRF assay qHTS validation (AID 1347058; active = well fitted curve in the direction sought with a large enough effect in the signal ratio, not every such curve was filed as active; the % refers to the signal ratio; note: series mostly up to about 38 µM)
Outline: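 Soluble extracellular domains (6His-CD47, Avi-tag-biotinylated SIRPalpha) in PBS pH 7.4 with 0.05% IGEPAL CA-630. Compounds were preincubated 30 min at RT with CD47 and anti-His-Eu, then SIRPalpha and SAV-XL665 were added. TR-FRET 665/615 ratio.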

[6] = molecular target: T1, Tyrosine-protein phosphatase non-receptor type substrate 1 (Homo sapiens) + Leukocyte surface antigen CD47 (Homo sapiens); test: CD47-SIRPalpha protein protein interaction - Alpha assay qHTS validation (AID 1347059);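 note: bead proximity luminescence from CD47 binding SIRPalpha after compound preincubation with SIRPalpha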
Outline: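 In PBS (pH 7.4) with 0.05% IGEPAL CA-630, compound is preincubated with biotin-Avi-SIRPalpha ectodomain before His-CD47 ectodomain and affinity beads are added. Light-protected room-temperature incubations; AlphaScreen readout.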

[7] = molecular target: Parathyroid hormone/parathyroid hormone-related peptide receptor (Homo sapiens) (UniProt Q03431); test: qHTS for PTHR1 Agonists: Optimization Screen against the NCGC LOPAC library (AID 1347079);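 note: GloSensor cAMP luminescence in HEK-293 GP2 cells expressing human PTHR1 with IBMX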
Sequence of Parathyroid hormone/parathyroid hormone-related peptide receptor (Homo sapiens) (Q03431 whole entry, looked up): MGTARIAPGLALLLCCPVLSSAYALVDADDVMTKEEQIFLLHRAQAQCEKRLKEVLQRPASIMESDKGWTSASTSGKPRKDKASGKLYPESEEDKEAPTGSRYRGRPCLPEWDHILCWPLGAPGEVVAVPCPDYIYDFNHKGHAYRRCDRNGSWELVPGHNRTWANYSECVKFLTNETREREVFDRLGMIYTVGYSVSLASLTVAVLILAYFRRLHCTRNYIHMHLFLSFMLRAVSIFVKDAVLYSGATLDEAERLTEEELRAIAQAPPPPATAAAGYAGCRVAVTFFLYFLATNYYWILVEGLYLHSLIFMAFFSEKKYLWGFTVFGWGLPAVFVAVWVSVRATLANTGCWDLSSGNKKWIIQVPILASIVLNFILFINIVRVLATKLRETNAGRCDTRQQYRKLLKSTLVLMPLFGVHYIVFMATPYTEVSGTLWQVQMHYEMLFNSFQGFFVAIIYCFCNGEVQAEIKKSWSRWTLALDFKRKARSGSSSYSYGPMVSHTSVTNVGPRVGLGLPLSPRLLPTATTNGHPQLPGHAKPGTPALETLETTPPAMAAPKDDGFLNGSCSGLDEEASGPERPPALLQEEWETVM
Outline: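 HEK-293 GP2 cells, PTHR1 + GloSensor cAMP; 3000 cells/well, o/n. Luciferin + IBMX 0.5mM each (stock), 1 hr 37C. Cpd titration, 1 hr 37C. Lum after 15 min RT. Ctrl M-PTH(1-15) top 10uM.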

[8] = qHTS of pediatric cancer cell lines to identify multiple opportunities for drug repurposing: Primary screen for SJ-GBM2 cells (AID 1347091); note: potency is the fitted concentration of half-maximal effect
Outline: (§1)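 Eight- or eleven-point concentration series, 48 h treatment at 37 degrees C in growth media; readout CellTiter-Glo luminescence. Potency and efficacy were taken from the concentration-response curves.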

[9] = qHTS of pediatric cancer cell lines to identify multiple opportunities for drug repurposing: Primary screen for TC32 cells (AID 1347089); note: nearly all actives have a fitted effect of over 60% in size; note: potency is the fitted concentration of half-maximal effect
Outline: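 Measured quantity: luminescence from CellTiter-Glo, reflecting metabolically active TC32 cells following 48 h of compound. Curves came straight from multi-point titrations, with 8 or 11 points in primary and 11 in confirmatory screening.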

[10] = qHTS of pediatric cancer cell lines to identify multiple opportunities for drug repurposing: Primary screen for DAOY cells (AID 1347090); note: series mostly up to about 46 µM; nearly all actives have a fitted effect of over 55% in size
Outline: as §1

Structure (SMILES)	outcome [1]	Potency [2]	Potency [3]	outcome [4]	outcome [5]	outcome [6]	outcome [7]	Potency [8]	Potency [9]	Potency [10]
Cc1oncc1C(=O)Nc1ccc(C(F)(F)F)cc1	inactive	inactive	inactive and 11.8 µM (active)	inactive	inactive	inactive	inactive	inactive	–	–
C1COC(NC(C2CC2)C2CC2)=N1	inactive	inactive	inactive	inactive	inactive	inactive	inactive	–	inactive	inactive
O=C(O)COCCN1CCN(C(c2ccccc2)c2ccc(Cl)cc2)CC1 (stereo not given)	inactive	13.1 µM (active)	inactive	inactive	inactive	inactive	inactive	–	inactive	–
CCC(C)N(C)C(=O)c1cc2ccccc2c(-c2ccccc2Cl)n1 (stereo not given)	inactive	inactive	inactive	inactive	inactive	inactive	inactive	–	inactive	inactive
CC(=O)Oc1ccccc1C(=O)O	inactive	inactive	inactive	inactive	inactive	inactive	inactive	inactive	inactive	–
CC(C)C[C@H](NC(=O)[C@@H](O)[C@H](N)Cc1ccccc1)C(=O)O	inactive	inactive	inactive	inactive	inactive	inactive	inactive	–	inactive	–
CCOC(=O)C1=C[C@]2(CC)CCCN3CCc4c(n1c1ccccc41)[C@@H]32	inactive	inactive	inactive	inactive	inactive	inactive	inactive	–	inactive	–
O=C1CCc2cc(OCCCCc3nnnn3C3CCCCC3)ccc2N1	inactive	inactive	inactive	inactive	inactive	inactive	inactive	inactive	inactive	inactive
CC(C)(C)NCC(O)c1ccc(O)c(CO)c1 (stereo not given)	inactive	inactive	inactive	inactive	inactive	inactive	inactive	–	inactive	–
Nc1ccc(S(=O)(=O)Nc2ccnn2-c2ccccc2)cc1	inactive	inactive	inactive	inactive	inactive	inactive	inactive	inactive	inactive	–
N[C@@H]1CONC1=O	inactive	inactive	inactive	inactive	inactive	inactive	inactive	inactive	inactive	–
O=c1[nH]cnc2[nH]ncc12	inactive	inactive	inactive	inactive	inactive	inactive	inactive	inactive	inactive	–
CC(C[N+](C)(C)C)OC(N)=O (stereo not given)	inactive	inactive	inactive	inactive	inactive	inactive	inactive	inactive	inactive	inactive
Cc1ccccc1C(OCCN(C)C)c1ccccc1 (stereo not given)	inactive	inactive	inactive	inactive	inactive	inactive	inactive	inactive	inactive	inactive
CCOC(=O)N1CCC(=C2c3ccc(Cl)cc3CCc3cccnc32)CC1	inactive	inactive	inactive	inactive	inactive	inactive	inactive	23.5 µM (active)	inactive	–
O=c1n(CCCN2CCN(c3cccc(Cl)c3)CC2)nc2ccccn12	inactive	inactive	inactive	inactive	inactive	inactive	inactive	inactive	inactive	inactive
CCCC(CCC)C(=O)O	inactive	inactive	inactive	inactive	inactive	inactive	inactive	inactive	inactive	–
Cc1[nH]c(=O)c(C#N)cc1-c1ccc2nccn2c1	inactive	inactive	inactive	inactive	inactive	inactive	inactive	inactive	inactive	inactive
NCCCC(N)(C(=O)O)C(F)F (stereo not given)	inactive	inactive	inactive	inactive	inactive	inactive	inactive	inactive	inactive	inactive

Structure (SMILES)	outcome [1]	Potency [2]	Potency [3]	outcome [4]	outcome [5]	outcome [6]	outcome [7]	Potency [8]	Potency [9]	Potency [10]
NC(=O)c1cnccn1	inactive	inactive	inactive	inactive	inactive	inactive	inactive	inactive	inactive	–
O=NN(CCCl)C(=O)NCCCl	inactive	inactive	inactive	inactive	inactive	inactive	inactive	inactive	inactive	–
CCn1cc(C(=O)O)c(=O)c2cc(F)c(N3CCNC(C)C3)c(F)c21 (stereo not given)	inactive	inactive	inactive	inactive	inactive	inactive	inactive	inactive	inactive	inactive
OC(CCN1CCCCC1)(c1ccccc1)C1CC2C=CC1C2 (stereo not given)	inactive	inactive	inactive	inactive	inactive	inactive	inactive	–	inactive	–
CC(C)NCC(O)COc1ccc(COCCOC(C)C)cc1 (stereo not given)	inactive	inactive	inactive	inactive	inactive	inactive	inactive	inactive	inactive	inactive
NS(=O)(=O)c1cc2c(cc1Cl)NC=NS2(=O)=O	inactive	inactive	inactive	inactive	inactive	inactive	inactive	–	inactive	inactive
NCCc1ccc(O)c(O)c1	inactive	inactive	inactive	inactive	inactive	inactive	inactive	inactive	inactive	–
OC(CN1CCC(Cc2ccc(F)cc2)CC1)c1ccc(Cl)cc1 (stereo not given)	inactive	inactive	inactive	inactive	inactive	inactive	inactive	–	inactive	inactive
Cc1cn[nH]c1	inactive	inactive	inactive	inactive	inactive	inactive	inactive	–	inactive	inactive
Clc1cccc(Cl)c1NC1=NCCN1	inactive	inactive	inactive	inactive	inactive	inactive	inactive	–	inactive	–
O=C1CCC(N2C(=O)c3ccccc3C2=O)C(=O)N1 (stereo not given)	inactive	inactive	inactive	inactive	inactive	inactive	inactive	inactive	inactive	inactive
CC(C)(Sc1ccc(CCN(CCCCC2CCCCC2)C(=O)NC2CCCCC2)cc1)C(=O)O	inactive	inactive	inactive	inactive	inactive	inactive	inactive	–	inactive	–
CNC[C@H](O)c1cccc(O)c1	inactive	inactive	inactive	inactive	inactive	inactive	inactive	inactive	inactive	–
NC(N)=NC(=O)c1nc(Cl)c(N)nc1N	inactive	inactive	inactive	inactive	–	inactive	inactive	–	inactive	–
Nc1nc2ccc(OC(F)(F)F)cc2s1	inactive	inactive	inactive	inactive	inactive	inactive	inactive	21.1 µM (active)	inactive	–
Oc1ccc(C2CNCCc3c2cc(O)c(O)c3Cl)cc1 (stereo not given)	inactive	inactive	inactive	inactive	inactive	inactive	inactive	inactive	inactive	inactive
N=c1nc(N2CCCCC2)cc(N)n1O	inactive	inactive	inactive	–	–	–	inactive	inactive	inactive	–
CCOc1cc(N2CCC(O)CC2)ccc1Nc1ncc2c(n1)N(C)c1ccccc1C(=O)N2C	–	–	inactive	–	–	–	–	–	23.4 µM (active)	–
Cc1[nH]c(=O)c(C#N)cc1-c1ccncc1	inactive	inactive	inactive	inactive	–	inactive	inactive	–	–	inactive

Structure (SMILES)	outcome [1]	Potency [2]	Potency [3]	outcome [4]	outcome [5]	outcome [6]	outcome [7]	Potency [8]	Potency [9]	Potency [10]
C[C@]12CC[C@H](O)CC1=CC[C@@H]1[C@H]2CC[C@]2(C)C(c3cccnc3)=CC[C@H]12	–	–	inactive	–	–	–	–	–	inactive	–
c1ccc([C@H]2CN3CCSC3=N2)cc1	–	inactive	inactive	inactive	inactive	inactive	inactive	inactive	inactive	inactive
Cc1cnc(NC(=O)C2=C(O)c3ccccc3S(=O)(=O)N2C)s1	–	–	inactive	inactive	inactive	inactive	inactive	–	inactive	inactive
CC(=O)NC(C)c1ccc(Oc2ccc(OC(C)C)cc2)cc1 (stereo not given)	–	–	inactive	–	–	–	–	–	inactive	–
COc1ccccc1[C@H](c1cccc2ccccc12)[C@@](C)(C#N)C(=O)N1CCC(c2cccc(C(F)(F)F)c2)CC1	–	–	inactive	–	–	–	–	–	–	–
O=C(c1cc(Cc2n[nH]c(=O)c3ccccc23)ccc1F)N1CCN(C(=O)C2CC2)CC1	–	–	inactive	–	–	–	–	–	16.5 µM (active)	–
Nc1nc2c(ncn2COCCO)c(=O)[nH]1	–	inactive	inactive	inactive	inactive	inactive	inactive	inactive	inactive	–
C#Cc1cccc(Nc2ncnc3cc(OCCOC)c(OCCOC)cc23)c1	–	–	inactive	–	–	–	–	–	–	–
Cc1cccc(-c2[nH]c(C(C)(C)C)nc2-c2ccc3nccnc3c2)n1	inactive	inactive	inactive	inactive	–	inactive	inactive	8.33 µM (active)	13.1 µM (active)	–
O=c1ncn2nc(Sc3ccc(F)cc3F)ccc2c1-c1c(Cl)cccc1Cl	–	–	inactive	–	–	–	–	–	inactive	–
O=C(Nc1nc2ccccc2n1CCN1CCOCC1)c1cccc([N+](=O)[O-])c1	inactive	–	inactive	inactive	–	inactive	inactive	14.8 µM (active)	inactive	–
CCCCNc1cc(C(=O)O)cc(S(N)(=O)=O)c1Oc1ccccc1	inactive	inactive	inactive	inactive	–	–	inactive	–	inactive	inactive
O=c1[nH]c(-c2ccc(C(F)(F)F)cc2)nc2c1CSCC2	–	–	inactive	–	–	–	–	–	inactive	–
CS(=O)(=O)c1cccc(CNc2nc(Nc3ccc4c(c3)CCC(=O)N4)ncc2C(F)(F)F)c1	–	–	inactive	inactive	–	inactive	–	–	–	–
O=C(O)CCc1ccc(NCc2cccc(Oc3ccccc3)c2)cc1	–	–	inactive	inactive	inactive	inactive	–	–	inactive	inactive
CN1CCN(CCCN2c3ccccc3Sc3ccc(C(F)(F)F)cc32)CC1	inactive	–	inactive	–	–	–	inactive	–	inactive	–
C[C@]12CCC(=O)C=C1CC[C@@H]1[C@@H]2[C@@H](O)C[C@@]2(C)[C@H]1CC[C@]2(O)C(=O)CO	inactive	inactive	inactive	–	–	–	inactive	inactive	inactive	inactive
Cc1ccc(N(CC2=NCCN2)c2cccc(O)c2)cc1	inactive	inactive	inactive	–	–	–	inactive	–	inactive	–
CCCS(=O)(=O)Nc1ccc(F)c(C(=O)c2c[nH]c3ncc(Cl)cc23)c1F	–	–	inactive	–	–	–	–	–	inactive	–
